Values without a mark were called inactive. Records with an inconclusive call do not appear. The source made the active and inactive calls. Calls come from the whole dose curve; as a rule, active = well fitted curve in the direction sought with a large enough effect; inconclusive = small, poorly fitted or top-dose-only effect, or another doubt; inactive = no such curve, though single readings can be large; an effect the other way counts as inactive or inconclusive. Peptide text beside a SMILES is read from it.

Experiment [1] can be described thus: qHTS for Inhibitors of Plasmodium falciparum (7G8) proliferation (AID 504316). Note: nearly all actives have a fitted effect of over 65% in size. Note: potency is the fitted concentration of half-maximal effect. In a few lines: (§1)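 Erythrocytes infected with P. falciparum line (0.3% parasitemia, 2.5% hematocrit final) incubated with compounds 72 h at 37 °C, 5% CO2; SYBR Green lysis buffer added, fluorescence read next day. Normalized to 0.29 uM artemisinin and DMSO.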
Experiment [2] can be described thus: qHTS for Inhibitors of Plasmodium falciparum (GB4) proliferation (AID 504315). Note: nearly all actives have a fitted effect of over 50% in size. Note: potency is the fitted concentration of half-maximal effect. In a few lines: as §1
Experiment [3] deals with 3D7. Description: qHTS profiling for inhibitors of Plasmodium falciparum proliferation (AID 504749).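 Note: 0% = DMSO vehicle and full inhibition = artemisinin control; nearly all actives have a fitted effect of over 60% in size.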 Conditions: P. falciparum in erythrocytes, SYBR Green DNA, 72 h; series mostly up to 28.7 µM. In a few lines: (§2)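 Three-day growth assay of blood-stage parasites in erythrocytes (0.3% parasitemia, 2.5% hematocrit) at 37 C, 5% CO2, quantified by SYBR Green DNA staining after overnight detergent lysis.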
(qHTS replaces the single test concentration by a dilution series.)

Experiment [4] concerns AS120. Described as above. Conditions: P. falciparum in erythrocytes, SYBR Green DNA, 72 h; series mostly up to 28.7 µM. In a few lines:
as §2

The test system of experiment [5] is ATS95. Described as above. As to conditions: P. falciparum in erythrocytes, SYBR Green DNA, 72 h; series mostly up to 28.7 µM. In outline:
as §2

Experiment [6] concerns CP191. The description is as above. As to conditions: P. falciparum in erythrocytes, SYBR Green DNA, 72 h; series mostly up to 28.7 µM. In a few lines: as §2
For experiment [7], the system named is CP211. Described as above. As to conditions: P. falciparum in erythrocytes, SYBR Green DNA, 72 h; series mostly up to 28.7 µM. In outline:
as §2

In experiment [8] the test system is CP247. The description is as above. As to conditions: P. falciparum in erythrocytes, SYBR Green DNA, 72 h; series mostly up to 28.7 µM. In a few lines:
as §2

The test system of experiment [9] is CP250. Described as above. Conditions: P. falciparum in erythrocytes, SYBR Green DNA, 72 h; series mostly up to 28.7 µM. In outline:
as §2

Experiment [10] deals with CP262. The description is as above. Conditions: P. falciparum in erythrocytes, SYBR Green DNA, 72 h; series mostly up to 28.7 µM. In outline:
as §2

In experiment [11] the test system is CP297. The description is as above. Conditions: P. falciparum in erythrocytes, SYBR Green DNA, 72 h; series mostly up to 28.7 µM. In a few lines: as §2
Experiment [12] concerns CP335. The description is as above. As to conditions: P. falciparum in erythrocytes, SYBR Green DNA, 72 h; series mostly up to 28.7 µM. In outline:
as §2

Experiment [13] concerns Dd2. The description is as above. Conditions: P. falciparum in erythrocytes, SYBR Green DNA, 72 h; series mostly up to 28.7 µM. In outline: as §2
The subject of experiment [14] is ECU. Described as above. Conditions: P. falciparum in erythrocytes, SYBR Green DNA, 72 h; series mostly up to 28.7 µM. In a few lines: as §2
For experiment [15], the system named is N140. The experiment is described as above. As to conditions: P. falciparum in erythrocytes, SYBR Green DNA, 72 h; series mostly up to 28.7 µM. In a few lines: as §2
Experiment [16] has as its system P93_24. The experiment is described as above. As to conditions: P. falciparum in erythrocytes, SYBR Green DNA, 72 h; series mostly up to 28.7 µM. In outline:
as §2

Experiment [17] concerns PAD. Described as above. As to conditions: P. falciparum in erythrocytes, SYBR Green DNA, 72 h; series mostly up to 28.7 µM. In outline:
as §2

In experiment [18] the test system is TAB113. The experiment is described as above. As to conditions: P. falciparum in erythrocytes, SYBR Green DNA, 72 h; series mostly up to 28.7 µM. In a few lines: as §2
Experiment [19] has as its system TAB165. The experiment is described as above. As to conditions: P. falciparum in erythrocytes, SYBR Green DNA, 72 h; series mostly up to 28.7 µM. In a few lines:
as §2

Experiment [20] addresses Cytochrome P450 3A4 (Homo sapiens) (UniProt P08684). Description: qHTS Assay for Activators of Cytochrome P450 3A4 (AID 885). Note: nearly all actives have a fitted effect of over 65% in size. In a few lines: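 Human CYP3A4 (20 nM) with Luciferin-PPXE at 25 uM (its KM) in 200 mM KPO4; 10 min compound preincubation, then NADPH regeneration and 60 min reaction at RT. Luciferin read by luminescence; normalized to 57 uM ketoconazole full inhibition.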

Cytochrome P450 3A4 (Homo sapiens), sequence (P08684 whole entry, looked up): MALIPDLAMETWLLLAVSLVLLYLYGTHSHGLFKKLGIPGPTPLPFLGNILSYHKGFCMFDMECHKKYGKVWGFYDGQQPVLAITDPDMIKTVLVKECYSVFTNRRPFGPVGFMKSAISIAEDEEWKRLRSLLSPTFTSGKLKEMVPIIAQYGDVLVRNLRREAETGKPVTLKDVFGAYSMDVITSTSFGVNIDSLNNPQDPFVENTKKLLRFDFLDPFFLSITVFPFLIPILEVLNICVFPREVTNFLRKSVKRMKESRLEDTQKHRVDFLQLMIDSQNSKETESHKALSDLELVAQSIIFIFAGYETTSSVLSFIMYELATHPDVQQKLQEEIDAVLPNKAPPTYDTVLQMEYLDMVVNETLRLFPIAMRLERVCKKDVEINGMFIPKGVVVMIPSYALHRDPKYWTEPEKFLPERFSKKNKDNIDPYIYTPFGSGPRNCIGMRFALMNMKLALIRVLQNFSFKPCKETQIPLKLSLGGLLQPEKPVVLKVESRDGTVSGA

Turning to `COc1ccc([C@]23Cc4cc(C#N)ccc4[C@H](O2)c2c(cc(-c4ccccc4)oc2=O)O3)cc1`, the Potency in experiment [1] was 1350 nM (active).

As to `CCOC(=O)OC[C@H]1O[C@H](C#Cc2ccccc2)C=C[C@H]1OC(=O)OCC`, the Potency in experiment [1] is 1510 nM (active).

With `COC(=O)N1C2CC(=O)O[C@@H]3c4cc5c(cc4[C@]1(C)[C@@]3(Br)c1ccccc12)OCO5`, the Potency in experiment [2] is 1510 nM (active); in experiment [1], 1690 nM (active).

For `COC(=O)C1=C(C(=O)OC)[C@@H]2Nc3ccccc3[C@@]23C[C@@H](C(=O)OC)N(C(=O)c2cccs2)C3=N1`, the Potency result in experiment [2] and in [1] was “inactive” throughout.

In the case of `COC(=O)CCCC1=CC2=C(c3ccccc3)C(=O)C(C)(OC(=O)C3CCCC3)C(=O)C2=CN1CCc1c[nH]c2ccccc12` (stereo unspecified), the Potency entry in experiment [2] and in experiment [1] was “inactive” in each case.

As to `O=C1C=CC2(OCCCO2)C(Br)=C1CO`, the Potency entry in experiment [1] was “inactive”.

Consider `C#CCCCON=C1C[C@@H](O)[C@@H](O)[C@@H]2[C@H]3C(=O)N([C@@H](C)c4ccccc4)C(=O)[C@@H]3CC[C@H]12`, for which the Potency result in experiment [2] is “inactive”.

On to `COc1ccc([C@]23Cc4cc(OC)c(OC)cc4[C@H](O2)c2c(c4ccccc4oc2=O)O3)cc1`, for which the Potency entry in experiment [2] is “inactive”.

With `C[C@H]1Cc2c(-c3ccccc3)nc3c(c2CO1)CN(C(=O)NCCc1c[nH]c2ccccc12)CC3`, the Potency result in [1] was “inactive”.

For the compound `COC(=O)CCC(=O)OC1(C)C(=O)C2=CN(CCc3c[nH]c4ccccc34)C(c3ccc(OC)cc3)=CC2=C(Br)C1=O` (stereo unspecified), the Potency result in experiment [2] was “inactive”.

For the compound `COC(=O)C1=C(C(=O)OC)[C@@H]2N(C)c3ccc(OC)cc3[C@@]23C[C@@H](C(=O)OC)N(S(=O)(=O)c2c(C)noc2C)C3=N1`, the Potency entry in experiment [2] is “inactive”.

As to `COCOc1c2c(c(OCOC)c3c(OCOC)cccc13)C(=NNS(C)(=O)=O)C1=C2CCCC1`, the Potency result in experiment [2] was “inactive”. For the same compound, in experiment [1], the Potency is 1690 nM (active).

Consider `C=CCN1C=C2C(=O)C(C)(OC(=O)c3cccs3)C(=O)C=C2C=C1CCCC(=O)OC` (stereo unspecified), for which the Potency entry in experiment [2] and in experiment [1] was “inactive” in each case.

For the compound `COc1ccc(O[C@H]2C=C[C@@H](c3ccccc3)O[C@H]2COC(=O)CCC(C)=NO[C@H](C)c2cn([C@H](CO)Cc3ccccc3)nn2)cc1`, in experiment [2], the Potency entry was “inactive”. For the same compound, the Potency in [1] was 1510 nM (active).

With `CCCCS(=O)(=O)N1C2=NC(C(=O)OC)=C(C(=O)OC)[C@@H]3N(Cc4ccccc4)c4ccccc4[C@]23C[C@H]1C(=O)OC`, in experiment [1], the Potency is 1510 nM (active).

For the compound `COc1ccc(CN2C=C3C(=O)C(C)(OC(=O)CCc4ccccc4)C(=O)C=C3C=C2c2ccc(C#N)cc2)cc1` (stereo unspecified), the Potency result in experiment [2] was “inactive”.

In the case of `COC(=O)[C@@H]1CC[C@H](C)[C@@H](c2ccc(C)cc2)N1C(=O)c1ccc(C=NO[C@@H](C)c2cc(-c3c(C)cc(C)cc3C)no2)cc1`, the Potency in experiment [2] and in experiment [1] was 1690 nM (active) each time.

As to `COC(=O)C1=C(C(=O)OC)[C@@H]2N(Cc3ccccc3)c3ccccc3[C@@]23C[C@@H](C(=O)OC)N(S(=O)(=O)c2ccc(Br)cc2)C3=N1`, the Potency is 1350 nM (active) in experiment [2] and 1510 nM (active) in experiment [1].

Turning to `CC(=O)OC[C@H]1O[C@H](C#Cc2ccc(C)cc2C)C=C[C@H]1OC(C)=O`, in [1], the Potency was 1690 nM (active).

For the compound `CC(CCN1CCCCc2nc(C)c(C)cc21)=NO[C@@H](C)c1cn([C@H](CO)Cc2ccccc2)nn1`, the Potency entry in [2] is “inactive”.

As for `C[C@@H]1CC[C@H]2C(=O)N(Cc3cccc([N+](=O)[O-])c3)C[C@H](O)CN2[C@@H]1c1ccc(Br)cc1`, the Potency entry in experiment [2] and in experiment [1] was “inactive” throughout.

Consider `COc1ccc(C=CC2=CC3(C)CC2(C)C(c2ccc(OC)cc2)CC3=O)cc1` (stereo unspecified), for which the Potency in experiment [1] is 1690 nM (active).

Consider `C[C@@H]1CC[C@H]2C(=O)N(Cc3ccccc3)C[C@H](O)CN2[C@H]1c1ccc(Br)cc1`, for which, in experiment [2], the Potency entry was “inactive”.

With `COC(=O)C1=C(C(=O)OC)[C@@H]2Nc3ccccc3[C@@]23C[C@@H](C(=O)OC)N(C(=O)C2CCC2)C3=N1`, the Potency result in [2] was “inactive”.

In the case of `CC(=O)OC[C@H]1O[C@H](C#Cc2ccc(C(C)(C)C)cc2)C=C[C@H]1OC(C)=O`, in experiment [1], the Potency was 1690 nM (active).

As for `COC(=O)C1=C(C)N(CCc2cc(OC)c(OC)c(OC)c2)C(=O)N[C@H]1c1ccccc1`, the Potency result in experiment [2] and in [1] was “inactive” each time.

As for `C[C@H]1Cc2c(COc3ccccc3)nc3c(c2CO1)CN(S(=O)(=O)c1ccc(Cl)c2nonc12)CC3`, the Potency entry in experiment [2] was “inactive”.

As to `CC(=O)OCC(=O)[C@@]1(O)CCC2C3CCC4=CC(=O)CC[C@]4(C)C3=CC[C@@]21C` (stereo partly specified), the Potency result in experiment [3], in experiment [4], in [5], in [6], in experiment [7] and in [8] was “inactive” throughout. Further, the Potency result in experiment [9], in experiment [10], in experiment [11], in experiment [12], in experiment [13] and in experiment [14] was “inactive” throughout. Further, the Potency entry in [15], in [16], in experiment [17], in [18] and in [19] was “inactive” in each case.

`CCN(CC)CCCN1C=C2C(=O)C(C)(OC(=O)c3cccs3)C(=O)C=C2C=C1CCCC(=O)OC` (stereo unspecified): in experiment [1], the Potency result is “inactive”.

In the case of `CCCCCC(=O)c1cc(CC(C(=O)OC)C(=O)OC)cc2cc(OC)c(OC)cc12`, the activity change, positive = activation in experiment [20] was -51.6% [at 11.4 µM]. For the same compound, the Potency entry in [2] and in [1] was “inactive” in each case.

In the case of `COc1cc2c(C)c3c4c(cc(OC)c(OC)c4c2cc1OC)CCN3C`, in experiment [20], the Potency result was “inactive”.

On to `CCOC(=O)C(CS)NCCN[C@@H](CS)C(=O)OCC` (stereo partly specified), for which the Potency result in experiment [3], in experiment [4], in experiment [5], in experiment [6], in experiment [7] and in experiment [8] was “inactive” throughout. Further, the Potency entry in experiment [9], in [10], in [11], in experiment [12], in [13] and in experiment [14] was “inactive” in each case. For the same compound, the Potency result in experiment [15], in experiment [16], in [17], in [18] and in experiment [19] was “inactive” each time.

For the compound `CC(C)C(NC(=O)C(CC(=O)O)NC(=O)C(CCCCN)NC(=O)C(N)CCCN=C(N)N)C(=O)NC(Cc1ccc(O)cc1)C(=O)O` (stereo unspecified) (H-RKDVY-OH; configuration not given here), the Potency entry in [3], in experiment [4], in experiment [5], in [6], in experiment [7] and in experiment [8] was “inactive” in each case. Besides, the Potency result in [9], in [10], in experiment [11], in experiment [12], in experiment [13] and in [14] was “inactive” each time. Also, the Potency result in [15], in experiment [16], in experiment [17], in experiment [18] and in [19] was “inactive” each time.

For `O=C(/C=C/c1ccc(O)cc1)c1cccs1`, the Potency entry in [20] was “inactive”.

For the compound `NC(=O)CCC1NC(=O)C(Cc2ccccc2)NC(=O)C(Cc2ccc(O)cc2)NC(=O)CCSSCC(C(=O)N2CCCC2C(=O)NC(CCCN=C(N)N)C(=O)NCC(N)=O)NC(=O)C(CC(N)=O)NC1=O` (stereo unspecified), the Potency result in [3], in experiment [4], in experiment [5], in experiment [6], in [7] and in experiment [8] was “inactive” each time. For the same compound, the Potency result in [9], in experiment [10], in experiment [11], in experiment [12], in experiment [13] and in [14] was “inactive” throughout. The Potency entry in experiment [15], in experiment [16], in experiment [17], in experiment [18] and in experiment [19] was “inactive” each time.

For the origin of these results see PubChem BioAssay (NCATS).
